The whole screen tested about 420,000 compounds, of which about 50,000 (12%) were called active. Another 26% or so got no clear call; they are omitted. This is one part of a sample in which actives are shown more often than they occur. Unmarked numbers belong to inactive results. Calls follow the shape of the dose curve; as a rule, active = well fitted inhibition curve with a large enough effect; inconclusive = small, poorly fitted or top-dose-only effect; inactive = flat fitted curve, though single readings scatter.
Assay: qHTS for Inhibitors of human tyrosyl-DNA phosphodiesterase 1 (TDP1): qHTS in cells in presence of CPT; also: nearly all actives have a fitted effect of over 55% in size
Settings: chicken DT40 Tdp1-/-;hTDP1 cells + 20 nM CPT, ATP luminescence, 48 h; series mostly up to 46.2 µM; activity change, negative = growth inhibition: at the top concentration
Summary of the method: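 Chicken DT40 Tdp1-/- cells stably complemented with human TDP1 were seeded at 400 cells/well in medium containing 20 nM camptothecin, exposed to pin-transferred compounds, and grown at 37 °C for at least 48 hr. Viability was read as ATP luminescence.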
% is scaled to controls: 0 for no effect and ±100 for the full control effect; potency is read from the fitted curve at half-maximal effect.

| Structure (SMILES) | activity change, negative = growth inhibition | Potency |
| --- | --- | --- |
| COc1ccc(NC(=O)C2CCC(CNS(=O)(=O)c3csc(C(N)=O)c3)CC2)cc1OC (stereo not drawn) | -4.23% |  |
| CC(C)CCN1CCC(C)(NC(=O)c2ccccc2)C1=O (stereo not drawn) | -24.9% |  |
| CCC(=O)N1CCC(C)(C(=O)Nc2cc(OC)c(OC)c(OC)c2)C1 (stereo not drawn) | -1.97% |  |
| Cc1ncc2c(c1CNS(=O)(=O)N(C)C)CCN(C(=O)c1ccccc1F)C2 | 12.2% [at 9.04 µM] |  |
| COc1ccc(C(=O)NC(C)c2nccs2)cc1OC1CCN(C(C)C)CC1 (stereo not drawn) | -0.147% |  |
| N#C/C(=C\c1ccccc1F)c1nc2ccccc2c(=O)[nH]1 | -10.3% |  |
| COc1cc(/C=N/NC(=O)CNC(=O)c2ccncc2)ccc1OC(C)=O | 11% |  |
| CS(=O)(=O)Nc1cccc(C2=NN(C(=O)c3cccc(F)c3)C(c3cccs3)C2)c1 (stereo not drawn) |  | 23.1 µM (active) |
| CN(C)S(=O)(=O)c1ccc(N2CCCC2)c(C(=O)NCc2ccccc2)c1 | -14.6% |  |
| COc1ccc(C2CC(c3ccc(C)cc3)Nc3nc(N)nn32)cc1 (stereo not drawn) | -9.25% |  |
| CCc1ccccc1NC(=O)CN(C)S(=O)(=O)c1ccc2c(c1)c(=O)n(C)c(=O)n2C | -12.8% |  |
| O=C1c2ccccc2C2=Nc3ccccc3SC(c3ccccc3F)C12 (stereo not drawn) |  | 14.6 µM (active) |
| O=S(=O)(N1CCOCC1)N1CCN(c2ccccc2F)CC1 | -7.59% |  |
| O=C(CSc1nnc(-c2cccs2)n1-c1ccccc1)NCc1ccco1 | 2.07% |  |
| CCN(CC(=O)NCc1cccs1)C(=O)/C=C/c1ccc(C)cc1 | -23.4% |  |
| CCCN(CCC)CCCNC(=O)CNC(=O)c1nn(-c2ccc(OC)cc2)c(=O)c2ccccc12 | 11.6% |  |
| COc1ccc2c(c1)c(=O)c(S(=O)(=O)c1ccc(F)cc1)cn2CC(=O)Nc1ccc(C)cc1C | 12.7% |  |
| Cc1cccc(OCc2nnc(SCC(=O)N3CCN(C(=O)c4ccco4)CC3)n2C)c1C | -0.881% |  |
| NC(=O)C1CCN(C(=O)c2ccc(C(F)(F)F)cc2)CC1 | 3.63% |  |
| COc1ccc2c(C)cc(SCC(=O)NCC3CCCO3)nc2c1 (stereo not drawn) | -26% |  |
| CCOC(=O)CNC(=O)/C(=C\c1ccc(F)cc1)NC(=O)c1ccccc1 | -0.888% |  |
| Cc1ccc(Cl)cc1NC(=O)CN1CCN(S(=O)(=O)N2CCOCC2)CC1 | -4.49% |  |
| O=C(NCC(=O)N1CCC2(CC1)NCCc1[nH]cnc12)c1ccc(Br)cc1 | -15.1% |  |
| CCC(=C/c1sc2ccc3ccccc3c2[n+]1C)/C=C1\Sc2ccc3ccccc3c2N1C |  | 0.231 µM (active) |
| C[C@H](NC(=O)c1nc[nH]c1C(=O)N[C@@H](C)C(=O)OC(C)(C)C)C(=O)OC(C)(C)C | -25.7% |  |
| OC(c1ccc(Cl)cc1)C(CN1CCOCC1)c1ccccc1 (stereo not drawn) | -26.3% |  |
| Cc1ccc(Cl)cc1N1CCN(C(=O)c2cccn3c(=O)c4cc(Cl)ccc4nc23)CC1 | -6.7% |  |
| O=C(Nc1ncc([N+](=O)[O-])s1)C1COc2ccccc2O1 (stereo not drawn) |  | 14.6 µM (active) |

From PubChem BioAssay AID686979 (National Center for Advancing Translational Sciences (NCATS), 2013)
